The whole screen tested about 2,300 compounds, of which about 20 (0.9%) were called active.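 Rule for the calls: active = mean percent activation across replicates above the counterscreen hit cutoff of 9.17%; inactive = the rest.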 The sample as a whole holds a higher share of actives than the screen did.
target: Glucose-dependent insulinotropic receptor (Homo sapiens) (UniProt Q8TDV5); test: off-target GPR119 activation – cell-based, PathHunter beta-arrestin, luminescence, set 2, counter-screen for GPR151 activator project, confirmation (AID 1508607); details: GPR119 PathHunter beta-arrestin cells, 90 min, at 11.2 µM, active compounds read high;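 note: 0% = median of sample wells and 100% = wells given EA reagent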
Sequence (Q8TDV5 whole entry, looked up): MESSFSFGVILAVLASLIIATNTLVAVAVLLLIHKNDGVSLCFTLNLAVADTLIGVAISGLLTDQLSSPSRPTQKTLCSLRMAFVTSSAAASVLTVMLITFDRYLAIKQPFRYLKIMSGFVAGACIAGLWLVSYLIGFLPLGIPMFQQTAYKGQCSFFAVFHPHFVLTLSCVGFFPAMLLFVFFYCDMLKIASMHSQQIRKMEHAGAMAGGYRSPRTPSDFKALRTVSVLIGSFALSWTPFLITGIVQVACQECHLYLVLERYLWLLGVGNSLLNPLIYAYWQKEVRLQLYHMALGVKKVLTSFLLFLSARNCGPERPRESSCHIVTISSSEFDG

Q: With `COc1ccccc1C(=O)COC(=O)C1(C)CC1(Cl)Cl` (stereo not given) as the compound, how does the activation read?
A: Its activation is 5.89% (inactive).

Q: How did the activation turn out when `C/C(=N/NC(=O)CNC(=O)c1ccccc1F)c1cccc([N+](=O)[O-])c1` was run?
A: The activation was -2.45% (inactive).

Q: Which activation does the source give for `Cn1c(SCc2ccc(F)cc2)nc2ccc(C(=O)N3CCC(C(N)=O)CC3)cc21` here?
A: Its activation is 0.07% (inactive).

Q: How did the activation turn out when `COc1ccc(CCNc2ccnc(Nc3ccc(-n4ccnc4)cc3)n2)cc1` was run?
A: The activation was 12.4% (active).

Q: With `COc1ccc(Cn2c(C)c(C)n3c4c(=O)n(CCCO)c(=O)n(C)c4nc23)cc1` as the compound, how does the activation read?
A: Its activation is 1.31% (inactive).

Q: With `O=C(NCc1ccco1)c1ccc2ccccc2c1` as the compound, how does the activation read?
A: The activation was 1.88% (inactive).

Q: For `Cc1n[nH]c(C)c1S(=O)(=O)NCc1ccc(F)cc1`, which activation is on record?
A: The activation was -0.09% (inactive).

Q: How did the activation turn out when `O=C(CC(c1ccccc1)c1ccccc1)N1CCN(c2cccc(Cl)c2)CC1` was run?
A: The activation was -2.36% (inactive).

Q: How did the activation turn out when `CCc1nnc(NC(=O)CSc2nc3cccnc3n2Cc2ccccc2)s1` was run?
A: The activation was 0.71% (inactive).

Q: For `COc1cc(C2CC(=O)N3CN(C4CCCCC4)CSC3=C2C#N)cc(OC)c1OC` (stereo not given), which activation is on record?
A: The activation was -2.01% (inactive).

Q: How did the activation turn out when `Cc1cc2c(cc1C)C(c1cc([N+](=O)[O-])ccc1Cl)CC(=O)N2` (stereo not given) was run?
A: Its activation is 0.43% (inactive).

Q: With `COc1ccc(Br)cc1CNC(=O)Cc1c(C(=O)O)[nH]c2ccccc12` as the compound, how does the activation read?
A: Its activation is 4.16% (inactive).

Q: Which activation does the source give for `COc1ccc(-c2cc(-c3ccccc3)c(C#N)c(SC3CCCCC3O)n2)cc1` (stereo not given) here?
A: The activation was 4.49% (inactive).

Q: `CC(C)c1ccc(N=c2c([N+](=O)[O-])nn(-c3ccccc3)n2O)cc1` was tested. Which activation did it give?
A: The activation was 5.25% (inactive).

Q: With `Cc1ccc(C)c(N2CCN(C(=O)c3ccc(S(=O)(=O)c4ccc(Br)cc4)c([N+](=O)[O-])c3)CC2)c1` as the compound, how does the activation read?
A: The activation was 4.42% (inactive).

Q: Which activation does the source give for `C=CCOC(=O)c1[nH]c2c(c1C)C(=O)C(C(=O)OC)C(C)C2` (stereo not given) here?
A: Its activation is 2.72% (inactive).

Q: For `C=CCNc1nnc(-c2cc3c(CO)cnc(C)c3oc2=O)s1`, which activation is on record?
A: The activation was -2.69% (inactive).

Q: For `O=C(CNc1ccccc1)N/N=C/c1cc([N+](=O)[O-])ccc1O`, which activation is on record?
A: The activation was -3.89% (inactive).

Q: How did the activation turn out when `COc1ccc(CCNc2ccnc(Nc3ccc(N4CCOCC4)cc3)n2)cc1` was run?
A: Its activation is 10.5% (active).

Q: `CCOC(=O)N1CCN(C(=S)Nc2ccc(C)cc2)CC1` was tested. Which activation did it give?
A: The activation was 2.12% (inactive).

Q: With `CCC(=O)N1CCN(c2ccc(NC(=O)c3ccco3)cc2)CC1` as the compound, how does the activation read?
A: Its activation is 0.71% (inactive).

Q: For `CCC(=O)Nc1ccc(NC(=O)CSc2nc3c(c(=O)n(C)c(=O)n3C)n2C)cc1`, which activation is on record?
A: The activation was -0.37% (inactive).

Q: With `CCc1c(C(=O)N2CCN(c3cccc(Cl)c3)CC2)[nH]c(C)c1C(C)=O` as the compound, how does the activation read?
A: The activation was 20.1% (active).

Q: With `C=CCN1/C(=C\C=C2\C=Nc3ccc(Br)cc32)C=Cc2ccc(C)cc21` as the compound, how does the activation read?
A: The activation was 20.7% (active).

Q: For `Cc1cccc2c(N3CCCC3)nc(CNS(=O)(=O)c3ccc4c(c3)OCCO4)nc12`, which activation is on record?
A: The activation was -0.61% (inactive).
